Most compounds without a hit are left out; they make up all but 11% or so of the library.
FLuc inh: Firefly luciferase inhibition profiling of diverse chemical library using quantitative high-throughput screening; Potency, µM (doses to about 115 µM), most hits filed as inhibitors; purified P. pyralis luciferase, luminescence, biochemical; 76,000 compounds, 2.5% hits; AID 1347043, 2019; note: nearly all actives have a fitted effect of over 65% in size
Target sequence (P08659 whole entry, looked up): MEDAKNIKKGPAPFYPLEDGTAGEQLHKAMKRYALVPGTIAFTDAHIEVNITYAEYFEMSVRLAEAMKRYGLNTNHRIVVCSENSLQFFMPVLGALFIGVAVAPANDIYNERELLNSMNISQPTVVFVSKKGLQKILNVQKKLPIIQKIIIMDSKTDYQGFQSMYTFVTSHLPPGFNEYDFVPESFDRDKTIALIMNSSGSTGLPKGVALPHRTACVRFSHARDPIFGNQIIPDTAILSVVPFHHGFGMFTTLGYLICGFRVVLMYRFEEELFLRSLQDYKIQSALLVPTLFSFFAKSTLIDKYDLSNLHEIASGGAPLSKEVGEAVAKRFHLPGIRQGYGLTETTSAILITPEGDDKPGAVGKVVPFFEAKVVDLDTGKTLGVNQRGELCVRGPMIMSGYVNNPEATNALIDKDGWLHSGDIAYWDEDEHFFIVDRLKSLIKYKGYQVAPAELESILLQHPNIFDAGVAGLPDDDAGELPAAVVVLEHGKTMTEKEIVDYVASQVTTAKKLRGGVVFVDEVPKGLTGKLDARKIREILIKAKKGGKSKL
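Biochemical qHTS: compound (6-point titration) added to 10uM D-luciferin plus 10uM ATP in Tris acetate pH 7.5 buffer with Mg, Tween-20 and BSA, then purified enzyme at 10nM; light output imaged.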
NIH3T3 tox: Cytotoxic Profiling in NIH 3T3 Cell Line of Diverse Libraries Using Quantitative High-Throughput Screening; NIH 3T3 viability, CellTiter-Glo ATP luminescence, 48-72 h; Potency, µM (top dose mostly 96.7 µM), without a hit: at the top dose activity change, negative = cytotoxicity, actives largely listed as inhibitors; 94,000 compounds, 4.3% hits; note: nearly all actives have a fitted effect of over 55% in size
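Mouse fibroblast NIH 3T3 cells, 400 per well, received compound via pintool and were incubated for 48 or 72 hr prior to CellTiter-Glo ATP luminescence measurement.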
HEK293 tox: Cytotoxic Profiling in HEK 293 Cell Line of Diverse Libraries Using Quantitative High-Throughput Screening; HEK 293 viability, ATP luminescence (CellTiter-Glo), 48-72 h; Potency, µM (titrated, usually from 115 µM), without a hit: at the highest dose activity change, negative = cytotoxicity, most hits filed as inhibitors; 94,000 compounds, 6.6% hits; note: nearly all actives have a fitted effect of over 60% in size
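Cells seeded first (HEK 293, 250 cells/well), then compound added by pintool. Incubation ran 48 or 72 hr at 37 degree Celsius. CellTiter-Glo was added and luminescence imaged after 10 min at room temperature.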
hNpr1 antagonist: Natriuretic polypeptide receptor (hNpr1) antagonism - Primary qHTS; Atrial natriuretic peptide receptor 1 (Homo sapiens), P16066; HEK293 hNpr1 GloSensor cGMP, ANP-stimulated luminescence; Potency, µM (doses to about 46.3 µM), for the others: top-dose activity change, negative = inhibition, most hits filed as inhibitors; 76,000 compounds, 1.6% hits; AID 1347048, 2019; calls by dose curve; note: nearly all actives have a fitted effect of over 60% in size
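HEK293 cells stably expressing human Npr1 and cGMP GloSensor pGS-40F, loaded 2 h with 2% GloSensor reagent, given compound 30 min at room temperature. Luminescence read before and 20 min after 0.1 nM hNppA.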
An asterisk follows results filed as active; [ ] = remark or other dose. Unless noted, calls come from the whole dose curve; as a rule, active = well fitted curve in the direction sought with a large enough effect; inconclusive = small, poorly fitted or top-dose-only effect, or another doubt; inactive = no such curve, though single readings can be large; an effect the other way counts as inactive or inconclusive. % is set by controls: 0 for no effect and ±100 for the full control effect; potency is the fitted concentration of half-maximal effect.

How did Cc1nn(Cc2ccccc2)c(C)c1[C@@H]1C=C[C@@H](NC(=O)c2ccco2)C1 do in these assays?
FLuc inh: inactive; NIH3T3 tox: inconclusive; HEK293 tox: 71µM*; hNpr1 antagonist: -2%[70.6 µM]

What do the screens show for `Cc1cc(-c2ccnc(-c3nnc(C)n3CCc3ccccc3)c2)ccn1`?
FLuc inh: inactive; NIH3T3 tox: 79µM*; HEK293 tox: inconclusive; hNpr1 antagonist: -11%[70.6 µM]

What do the screens show for `Cc1nn(-c2ccccc2)c2c1C(C(C)C)N(C1CN(C(=O)Cc3cccc(Cl)c3)C1)C2=O` (stereo unspecified)?
NIH3T3 tox: 25µM*; HEK293 tox: 25µM*

Results for COC(=O)C1=C(C)N=C2SC=C(CC(=O)NC3CC3)N2C1c1cccc(OC)c1 (stereo unspecified) ?
FLuc inh: inactive; NIH3T3 tox: -4%; HEK293 tox: inconclusive; hNpr1 antagonist: -19%

How did O=C1CC2(CCN(C(=O)C3CCCN(C(=O)c4ccc(F)cc4)C3)CC2)Oc2ccccc2N1 (stereo unspecified) do in these assays?
NIH3T3 tox: -13%; HEK293 tox: -15%

How did OCc1ccc(CN2C[C@H](O)C[C@H]2c2nc(-c3cccnc3)no2)o1 do in these assays?
FLuc inh: inactive; NIH3T3 tox: -3%[174 µM]; HEK293 tox: inconclusive; hNpr1 antagonist: 8%[70.6 µM]

Results for O=S(=O)(c1ccccc1F)N1CCC(CCc2nc(C3CCOCC3)no2)CC1 ?
NIH3T3 tox: inconclusive; HEK293 tox: 45µM*

Results for O=C(NCc1ccc(F)cc1)C1CCCN(Cc2cccc(-c3ccc(F)cc3F)c2)C1 (stereo unspecified) ?
NIH3T3 tox: 45µM*; HEK293 tox: inconclusive

Results for O=C(NCCc1ccccc1)c1ccc2nc(-c3ccccn3)oc2c1 ?
NIH3T3 tox: inconclusive; HEK293 tox: 89µM*

Results for CC1=C[C@@H](CN(C)CCO)[C@H](C(C)C)C[C@H]1Cc1nnc(-c2ccc(N(C)C)cc2)o1 ?
FLuc inh: inactive; NIH3T3 tox: 40µM*; HEK293 tox: 63µM*; hNpr1 antagonist: -1%[70.6 µM]

How did COc1ccc(-c2[nH]nc3ncc(C(=O)Nc4ccn(C)n4)nc23)c(C)c1 do in these assays?
FLuc inh: inactive; NIH3T3 tox: inconclusive; HEK293 tox: 89µM*; hNpr1 antagonist: -1%[70.6 µM]

How did Cc1noc2c(NCC3CCOCC3)cc(-c3ccc(Cl)cc3)nc12 do in these assays?
FLuc inh: inactive; NIH3T3 tox: inconclusive; HEK293 tox: 100µM*; hNpr1 antagonist: 1%[70.6 µM]

How did NCC(=O)N1Cc2ccccc2CC12CCCN(C(=O)c1ccccc1)C2 (stereo unspecified) do in these assays?
NIH3T3 tox: inactive; HEK293 tox: -4%

How did O=C(NCCN1CCCCC1)c1ccc(N2CC3CC(C2)[C@H]2CCCC(=O)N2C3)nc1 (stereo partly specified) do in these assays?
FLuc inh: inactive; NIH3T3 tox: 1%; HEK293 tox: 0%; hNpr1 antagonist: 5%

How did c1ccc(CN(Cc2ccccn2)[C@H]2C[C@H]3CCOC[C@@]3(c3ccccc3)C2)cc1 do in these assays?
NIH3T3 tox: inconclusive; HEK293 tox: 50µM*

What do the screens show for `O=C(NCc1ccc(F)cc1F)C1CCN(C(=O)c2ncn3c2COC(c2ccc(F)cc2)C3)CC1` (stereo unspecified)?
FLuc inh: inconclusive; NIH3T3 tox: -17%; HEK293 tox: -9%; hNpr1 antagonist: -12%

How did CCSCCNC(=O)c1c(C)noc1-c1cccc(F)c1 do in these assays?
FLuc inh: inactive; NIH3T3 tox: -3%; HEK293 tox: inactive; hNpr1 antagonist: 6%

How did Cn1ncc2c(C(=O)NCc3cccc(Cl)c3)cc(-c3ccc(F)cc3)nc21 do in these assays?
NIH3T3 tox: inconclusive; HEK293 tox: 35µM*

Results for CCN(Cc1ccncc1)C(=O)CCC1CCN(S(=O)(=O)c2ccccc2)CC1 ?
FLuc inh: inactive; NIH3T3 tox: inconclusive; HEK293 tox: inconclusive; hNpr1 antagonist: -18%

What do the screens show for `O=C(c1ccc2oc(-c3ccc(C(F)(F)F)cc3)nc2c1)N1CCOCC1`?
FLuc inh: inactive; NIH3T3 tox: inconclusive; HEK293 tox: inconclusive; hNpr1 antagonist: -14%

What do the screens show for `O=C(Cc1ccc(F)cc1)N1CCC2(CC1)Cc1ccccc1NC2=O`?
FLuc inh: inactive; NIH3T3 tox: -7%; HEK293 tox: 0%; hNpr1 antagonist: inconclusive

What do the screens show for `COc1ccc(-c2noc([C@@H]3C[C@H](NS(=O)(=O)c4ccc(C)cc4)CN3C)n2)cc1`?
FLuc inh: inactive; NIH3T3 tox: inconclusive; HEK293 tox: inconclusive; hNpr1 antagonist: -25%[70.6 µM]

Results for COCc1ccc2c(c1)c(OC(C)(C)C(=O)NCC[S+](C)(=O)[O-])nn2Cc1cccnc1 ?
FLuc inh: inactive; NIH3T3 tox: inconclusive; HEK293 tox: inactive; hNpr1 antagonist: -1%

What do the screens show for `COc1cccc(C(O)c2nc(C(=O)Nc3ccc4c(c3)NC(=O)CO4)c(C)o2)c1` (stereo unspecified)?
FLuc inh: 63µM*; NIH3T3 tox: inconclusive; HEK293 tox: 89µM*; hNpr1 antagonist: -4%[70.6 µM]

What do the screens show for `CC(C)CCN1CC(CN[S+](=O)([O-])c2ccccc2)C2(C1)CN(c1ccccc1)C2` (stereo unspecified)?
FLuc inh: inactive; NIH3T3 tox: 45µM*; HEK293 tox: inconclusive; hNpr1 antagonist: -17%[70.6 µM]

How did O=C(O)CCC(=O)N1Cc2ccccc2CC2(CCCN(CC3CCCC3)C2)C1 (stereo unspecified) do in these assays?
NIH3T3 tox: inactive; HEK293 tox: inactive

How did COc1ccc(C(=O)N2CCN3C(=O)c4cc(-c5ccc(Cl)cc5)ccc4NC(=O)[C@@H]3C2)cc1 do in these assays?
FLuc inh: inactive; NIH3T3 tox: 28µM*; HEK293 tox: 32µM*; hNpr1 antagonist: -24%

Results for O[C@@H]1C[C@@H](c2nc(-c3ccc4c(c3)OCO4)no2)N(Cc2ccncc2)C1 ?
FLuc inh: inconclusive; NIH3T3 tox: inconclusive; HEK293 tox: 89µM*; hNpr1 antagonist: inconclusive

Results for CCN(Cc1ccccc1F)C(=O)c1cc(COc2ccccc2)[nH]n1 ?
FLuc inh: inactive; NIH3T3 tox: inconclusive; HEK293 tox: inconclusive; hNpr1 antagonist: 5%

What do the screens show for `Fc1ccc2cnc(N3CCC(N[C@H]4C[C@@H]5OCC[C@H]45)CC3)nc2c1`?
FLuc inh: inactive; NIH3T3 tox: -28%; HEK293 tox: -25%; hNpr1 antagonist: 0%

What do the screens show for `Cc1ccc(C)c(CN2C(=O)NC3(CCN(C(=O)c4ccccn4)CC3)C2=O)c1`?
FLuc inh: inactive; NIH3T3 tox: -6%; HEK293 tox: -15%; hNpr1 antagonist: 0%

Results for COc1ccc(-c2ccc3c(c2)C(=O)N2CC[C@H](NC(=O)COCC(=O)O)[C@H]2C(=O)N3)c(OC)c1 ?
FLuc inh: inconclusive; NIH3T3 tox: -16%; HEK293 tox: -24%; hNpr1 antagonist: 1%

Source: PubChem BioAssay
